# The campaign covered roughly 290,000 compounds. About 1,800 (0.62%) were called active. Cut-off read from the data, not from the text of the source: active = inhibition above about 50%; inactive = the rest. The entries come from a sample that favours actives as a whole.
# Test: NOD2 signaling inhibitors, cell-based, luminescence, uHTS, HEK293 (AID 1566)
# Conditions: HEK293 NOD2/NF-kB luciferase reporter, at 4 µM, active compounds read high
row,SMILES,inhibition
1,Cc1cnc(NC(=O)c2c(-c3ccccc3)noc2C)s1,5.6% (inactive)
2,O=C(N/N=C/c1ccccc1O)NC12CC3CC(CC(C3)C1)C2,-29.5% (inactive)
3,Cc1cccc(-n2ncc3c(N(C)C4CCCCC4)ncnc32)c1,72.3% (active)
4,CCOC(=O)c1ccc(CC(=O)c2ccc(O)cc2O)o1,67.3% (active)
5,CCc1ccc(-c2nnn(CCC(=O)OC)n2)cc1,54.4% (active)
6,COc1ccc(C2NC(=S)NC(C)=C2C(=O)c2ccccc2)cc1OC (stereo unspecified),3.4% (inactive)
7,OCCN1CCN(CC(O)COc2ccc(C34CC5CC(CC(C5)C3)C4)cc2)CC1 (stereo unspecified),6% (inactive)
8,Cc1ccccc1NC(=O)C(C)Sc1nnc(-c2ccncc2)n1CC1CCCO1 (stereo unspecified),-16.6% (inactive)
9,COCCCN=C1NN=C(c2cc(C)n(-c3ccccc3F)c2C)CS1,-10.1% (inactive)
10,Cc1c(/C=N/NC(=O)c2ccc(O)cc2)c2ccccn2c1C(=O)c1ccc(F)cc1,7% (inactive)
11,Cc1cc(C(=O)Nc2ccccc2C(=O)O)ccc1NC(=O)COc1cccc(C)c1C,47.7% (inactive)
12,C=CCN=C1NN=C(c2cc(C)n(CCOC)c2C)CS1,65.1% (active)
13,O=C(CSCCO)Nc1ccc(C2CCCCC2)cc1,-8.8% (inactive)
14,COc1ccccc1NS(=O)(=O)c1cc(NC(=O)c2cc3ccccc3oc2=O)ccc1C,-25.3% (inactive)
15,Cc1cccc(OCC(=O)Nc2nc3ccc([N+](=O)[O-])cc3s2)c1,35% (inactive)
16,CN1CCN(C(=O)C2CC(=O)N(c3ccc(Cl)cc3)C2)CC1 (stereo unspecified),-8.8% (inactive)

row,SMILES,inhibition
1,C=CCc1ccccc1OCC(=O)NNC(=S)NCc1ccccc1,64.8% (active)
2,CCN(Cc1ccccc1)C(=O)Cn1c(=O)n(CCC(=O)N2CCCCC2)c(=O)c2sccc21,1.5% (inactive)
3,COC(=O)c1c(-c2ccccc2)csc1NC(=O)CSc1ncnc2sc(C)c(C)c12,34.6% (inactive)
4,CN=c1scc(-c2ccccc2Br)n1/N=C/c1ccc[nH]1,42.5% (inactive)
5,NC(=O)CSc1nnc(-c2ccccc2Br)n1-c1cccc(C(F)(F)F)c1,5.9% (inactive)
6,COc1ccc(C(=O)Nn2c(SCc3cccc([N+](=O)[O-])c3)nc3ccccc3c2=O)cc1,40.4% (inactive)
7,COc1ccccc1N1CCN(C(=O)C2CCN(S(=O)(=O)c3ccc4c(c3)CC(C)N4C(=O)C3CC3)CC2)CC1 (stereo unspecified),27% (inactive)
8,Cn1nc(C(=O)N2CCC(C(N)=O)CC2)c2c1-c1ccccc1SC2,12.9% (inactive)
9,CC(=O)NNC(=S)NC(=O)c1cccc([N+](=O)[O-])c1,14.7% (inactive)
10,CCn1c(SCC(=O)Nc2nc(-c3ccccc3)cs2)nnc1-c1ccccc1O,11.1% (inactive)
11,Cc1nc2ccccc2c2oc(C(=O)NCc3ccc4c(c3)OCO4)cc12,45.9% (inactive)
12,O=c1c2ccccc2cnn1-c1nc2ccccc2[nH]1,87.6% (active)
13,COc1ccccc1Cn1c(=S)[nH]c2cc(C(=O)NCCN(C)C)ccc2c1=O,20.6% (inactive)
14,O=C(CCS(=O)(=O)c1ccccc1)NC12CC3CC(CC(C3)C1)C2,-42.4% (inactive)
15,Cc1ccc(C)c(NC(=O)CCN2C(=O)c3ccccc3C2=O)c1,-5.3% (inactive)

# From PubChem BioAssay AID1566 (Sanford-Burnham Center for Chemical Genomics, 2009)
